High-throughput results as filed in PubChem.
UDG counter = blocks uracil-DNA glycosylase in AID counter-screen. FRET deamination/UDG coupled assay, UDG read, 4 h. Potency, µM (series often up to 115 µM), for inactives: at the top dose activity change, negative = inhibition, hits mostly inhibitors. 0.14% of 91,000 active; note: potency is the fitted concentration of half-maximal effect; % is set by controls: 0 for no effect and ±100 for the full control effect; nearly all actives have a fitted effect of over 65% in size
AID inhibitor = activation induced cytidine deaminase inhibition | Q9GZX7 | AID deamination FRET fluorescence, UDG-coupled, 4 h | Potency, µM (highest dose often 115 µM), usual class: inhibitors | 0.32% of 91,000 active | AID 1347428; note: potency is the fitted concentration of half-maximal effect; % is set by controls: 0 for no effect and ±100 for the full control effect; nearly all actives have a fitted effect of over 25% in size
Target sequence (Q9GZX7 whole entry, looked up): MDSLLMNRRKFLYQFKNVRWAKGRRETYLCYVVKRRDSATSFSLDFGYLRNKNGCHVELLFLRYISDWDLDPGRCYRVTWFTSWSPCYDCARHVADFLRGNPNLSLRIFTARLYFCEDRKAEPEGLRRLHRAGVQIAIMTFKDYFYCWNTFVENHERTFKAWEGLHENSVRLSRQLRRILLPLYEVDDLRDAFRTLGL
DRV1 agonist = agonists of human resolvin D1 receptor DRV1 (GPR32); O75388; CHO-K1 GPR32 beta-arrestin PathHunter luminescence, 90 min; zero percent set by DMSO-only wells; activation, % at 76.9 µM; 2.5% of 48,000 active; AID 1346428;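 active = activation of at least 60% and not above a set upper limit, about 1 call in 100 departs from these limits; inconclusive = activation of 40% to 60%, or above that upper limit; inactive = activation under 40%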; note: 0% is about no effect
Target sequence (O75388 whole entry, looked up): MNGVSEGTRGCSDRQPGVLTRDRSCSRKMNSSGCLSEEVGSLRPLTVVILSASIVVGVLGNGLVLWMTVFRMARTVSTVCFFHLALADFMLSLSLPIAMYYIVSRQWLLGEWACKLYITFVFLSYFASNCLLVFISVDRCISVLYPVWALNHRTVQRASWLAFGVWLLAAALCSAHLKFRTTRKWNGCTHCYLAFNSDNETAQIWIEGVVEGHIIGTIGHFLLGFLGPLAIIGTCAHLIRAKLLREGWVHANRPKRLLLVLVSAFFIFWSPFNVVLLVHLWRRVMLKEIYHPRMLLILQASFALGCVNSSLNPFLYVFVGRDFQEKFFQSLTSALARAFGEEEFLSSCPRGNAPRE
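Engineered CHO-K1 line co-expressing GPR32-ProLink and EA-beta-arrestin. Compound treatment lasted 90 min at 37 °C. Luminescence was recorded after 1 h with substrate at ambient temperature, relative to DMSO basal wells.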
An asterisk follows results filed as active; i = inactive; ? = inconclusive; · = no result shown; ! = not active in a repeat; [ ] = another dose, or the depositor's remark. Only a selection was taken, and hits are over-represented in it overall. Unless noted, calls come from the whole dose curve; as a rule, active = well fitted curve in the direction sought with a large enough effect; inconclusive = small, poorly fitted or top-dose-only effect, or another doubt; inactive = no such curve, though single readings can be large; an effect the other way counts as inactive or inconclusive.

SMILES	UDG counter	AID inhibitor	DRV1 agonist
C[C@H](NC(=O)OC(C)(C)C)c1nnc(SCc2ccc(Cl)cc2Cl)o1	2%	i	?
Cn1cc(C(=O)N2CCN(c3cccc(C(F)(F)F)c3)CC2)c2c3ccccc3n(C)c2c1=O	79µM*	?	118*
O=C(Nc1ccccc1Cl)C1Sc2nnc(-c3ccccc3)n2NC12CCCC2 (configuration not stated)	-8%	i	·
COc1ccc(-c2nc(C#N)c(NC(C)c3ccccc3)o2)cc1 (configuration not stated)	8%	i	·
CCn1cc(S(=O)(=O)c2ccc(OC)cc2)c(=O)c2cc(F)c(N3CCCCCC3)cc21	-9%	i	6
O=C(CSc1nc(-c2ccc(F)cc2)nc2c1Cc1ccccc1O2)Nc1cccc(C(=O)O)c1	0%	40µM*	0
COc1cc(OC)c(NC(=O)CC(C)S(=O)(=O)c2ccc3c(c2)NC(=O)CO3)cc1Cl (configuration not stated)	-3%[57.5 µM]	i	73*
COc1ccc(OCC(=O)N2CCC(c3nc4ccccc4s3)CC2)cc1	-14%[57.5 µM]	i	47
COC(=O)c1cc(NC(=O)c2ccc3c(c2)NC(=O)c2ccccc2S3)cc(C(=O)OC)c1	-7%	i	-18
CC(C)NC(=O)CN(C)CC(O)COc1ccccc1F (configuration not stated)	-5%	i	·
COc1cccc(-c2ccc3c(N)c(C(=O)c4ccc(F)cc4)sc3n2)c1	-11%	i	-5
COc1ccc(-n2nc(C)c3c2NC(=O)CC3c2cccc(OC)c2OC(C)C)nn1 (configuration not stated)	0%	i	·
O=C(NCCc1ccccn1)c1ccc2c(c1)-c1ccccc1C2	-10%	i	·
Cc1noc2ncnc(NCCc3ccccc3)c12	-4%	?	?
Cc1ccc(C(=O)Nc2cccc(O)c2)cc1S(=O)(=O)N1CCCCCC1	?	i	82*
COc1ccc2nc(NC(=O)c3cc(=O)c4ccccc4o3)sc2c1	-10%	?	-17
O=C(NCCc1csc2nc(-c3cccc(F)c3)nn12)c1ccc(Br)o1	14%	i	97*
CC(C)C[C@H](N)c1nnc(SCc2ccc(Cl)cc2Cl)o1	-17%	i	77*
Cc1ccc(NC(=O)/C=C/c2cccs2)cc1C	2%	i	·
Cc1oc(-c2ccccc2)nc1CCC(=O)c1ccc(CC2SC(=O)NC2=O)cc1 (configuration not stated)	·	·	74*
Cc1ccc(CCNC(=O)CN2CCN(Cc3ccc(Cl)cc3)C2=O)cc1	-3%	i	60*
CCc1ccc(C(CNS(=O)(=O)c2cccs2)N(C)C)cc1 (configuration not stated)	-9%	i	·
COc1ccc(C(=O)/C(C#N)=C\c2ccc(Cl)cc2Cl)cc1	2%	i	·
O=C(Nc1ccc(F)cc1)c1ccc2c(c1)NC(=O)c1ccccc1S2	8%	i	76*
CC(=O)c1ccc(OC(=O)C2OC3OC(C)(C)OC3C3OC(C)(C)OC23)cc1 (configuration not stated)	-7%	i	·
SMILES	UDG counter	AID inhibitor	DRV1 agonist
CCn1cc(C(=O)NCCc2ccc(OC)c(OC)c2)c(=O)c2cc(S(=O)(=O)N(C)C3CCCCC3)ccc21	-23%	16µM*	-32
CCOc1ccc(NS(=O)(=O)c2ccc3c(c2)NC(=O)CCS3)cc1	1%	i	75*
CCCCn1c(=O)[nH]c(=O)c2c1nc(CSc1nnnn1C1CCCC1)n2CC	4%	i	·
CC(Sc1nnc(-c2ccco2)n1C(C)C)C(=O)Nc1nccs1 (configuration not stated)	49%	i	·
CC1=C(C(N)=O)C(c2cccc(O)c2)n2ncnc2N1 (configuration not stated)	-5%	i	61*
CCOC(=O)c1c(Nc2ccc(O)cc2)nnc(-c2ccccc2)c1-c1ccccc1	-11%	i	66*
CN(C)c1ccc(C(=C2C=CC(=[N+](C)C)C=C2)c2ccc(N(C)C)cc2)cc1	·	·	-79
c1ccc2oc(CSc3ccc4c(c3)OCCCO4)nc2c1	-7%	i	·
CC(C)CCNC(=S)Nc1ccc(SC(F)F)cc1	-8%	i	·
CC1=C(/C=C/C(C)=C/C=C/C(C)=C/C(=O)Nc2ccc(O)cc2)C(C)(C)CCC1	-3%	i	84*!
Cc1ccc(Cl)cc1NS(=O)(=O)c1ccc2c(c1)NC(=O)CCS2	11%	i	94*
COC(=O)CCCn1c(-c2ccc(C)cc2)c(C)n2c3c(=O)n(C)c(=O)n(C)c3nc12	13%	i	20
COc1ccc(NC(=O)c2c(C)oc3ccc(O)c(CN4CCCC(C)C4)c23)cc1Cl (configuration not stated)	-3%	i	-22
CCOc1ccc(NC(=O)c2ccc3c(c2)CCN3S(=O)(=O)CC)cc1	-16%	i	67*
CCNC(=O)CN1CCN(C(=O)CCc2ncc(-c3ccc(Cl)cc3)o2)CC1	-8%	i	·
COc1cc(OC)cc(C(=O)Nc2cccc(-c3cn4cccnc4n3)c2)c1	-12%	i	?
COc1ccc2cnn(CC(=O)Nc3ccc(Cl)cc3)c(=O)c2c1OC	8%	i	·
O=c1[nH]c(=O)n(CCc2ccccc2)c2c1C(C(F)(F)F)(C(F)(F)F)N=C(c1ccco1)N2	-1%	i	·
CC(C)Nc1nc(C(=O)Nc2ccc3[nH]ccc3c2)cs1	-15%	i	·
COc1cccc(NC(=O)Cn2c(=O)n(Cc3ccco3)c(=O)c3cc(OC)c(OC)cc32)c1	-9%	i	74*
O=C(Cc1ccc(F)cc1)NCCc1csc(-c2cccc(F)c2)n1	0%	i	103*
CCOC(=O)c1nc(NCc2ccc(Cl)cc2)c2c(C)noc2n1	0%	i	65*
CC(C)N(C)S(=O)(=O)N(C)CC1COc2ccccc2O1 (configuration not stated)	-2%	i	·
Cc1ccc(Cn2nc(C)c(NC(=O)COCc3cc(-c4cccs4)on3)c2C)cc1	-4%	i	·
CCOCCCNc1ncnc2onc(C)c12	0%	i	1
CS(=O)(=O)CCC(NS(=O)(=O)/C=C/c1ccccc1)C(=O)O (configuration not stated)	3%	i	·
CC(C)(C)C(=O)NCc1cccc(Oc2ccccc2)c1	-8%	i	·
O=C(NCC(c1cccs1)S(=O)(=O)c1cccs1)c1ccc(Cl)cc1 (configuration not stated)	-27%	i	100*
O=C(NCC(c1cccs1)S(=O)(=O)c1cccs1)c1ccc(C(F)(F)F)cc1 (configuration not stated)	?	?	43
CS(=O)(=O)c1ccccc1NC(=O)CNc1cc(Cl)ccc1N1CCCC1	0%	i	·
